Experimental data: PubChem BioAssay (Tox21)
Values without a mark were called inactive. Results filed as inconclusive are left out. The source made the active and inactive calls. The call rests on the fitted dose curve; in most records, active means well fitted curve in the direction sought with a large enough effect in the repeat runs; inconclusive means weak or mixed curves; inactive means no such curve, though single readings can be large; an effect the other way counts as inactive or inconclusive.

Assay: qHTS assay to identify small molecule HDAC inhibitors - cell viability counter screen (AID 1259365); further: nearly all actives have a fitted effect of over 50% in size
Details: HCT-116 viability, CellTiter-Glo ATP luminescence, 2 h; series mostly up to 92.4 µM
How it was run: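 After overnight seeding at 1,500 cells per well, wild-type HCT-116 cultures took up compounds in DMSO for 2hr at 37 C. Viable cell content came from luminescence with CellTiter-Glo.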
On the % scale 0 is the no-effect control and ±100 the full control effect.

**Q.** For COc1cc2nc(N3CCN(C(=O)C4CCCO4)CC3)nc(N)c2cc1OC (centres undefined), which outcome is on record?
**A.** inactive

**Q.** With O=S(=O)(O)CC(O)CCl (centres undefined) as the compound, how does the outcome read?
**A.** inactive

**Q.** With C=CC(=O)OCC[N+](C)(C)C as the compound, how does the outcome read?
**A.** inactive

**Q.** With C=C(C)C(=O)OCCOC1CC2CC1C1C=CCC21 (centres undefined) as the compound, how does the outcome read?
**A.** inactive

**Q.** With C/C=C/C(=O)CCCC as the compound, how does the outcome read?
**A.** inactive

**Q.** With CCCC(C)C(O)CC (centres undefined) as the compound, how does the outcome read?
**A.** inactive

**Q.** Which outcome does the source give for CCCCCCCCCCCBr here?
**A.** inactive

**Q.** For CC1(C)CC(N)CC(C)(C)N1, which outcome is on record?
**A.** inactive

**Q.** For COc1cc(C(=O)NC2CCCNC2)cc(OC)c1OC (centres undefined), which outcome is on record?
**A.** inactive

**Q.** With Cc1cc(N)no1 as the compound, how does the outcome read?
**A.** inactive

**Q.** For CC(=O)SCC(CC(=O)c1ccc(C)cc1)C(=O)O (centres undefined), which outcome is on record?
**A.** inactive

**Q.** Which outcome does the source give for NCC1CCC(C(=O)Oc2ccc(CCC(=O)O)cc2)CC1 (centres undefined) here?
**A.** inactive

**Q.** For C[n+]1ccccc1/C=N/O, which outcome is on record?
**A.** inactive

Assay: qHTS assay to identify small molecule agonists of the sonic hedgehog signaling (Shh) pathway - cell viability counter screen (AID 1259366); further: nearly all actives have a fitted effect of over 50% in size
Details: NIH/3T3 Gli1-Luc viability, CellTiter-Fluor, 24 h; series mostly up to 92.4 µM
How it was run: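 Same-well cytotoxicity read. Gli1-Luc reporter 3T3 cells; compounds 24hr, 37C/5% CO2; CellTiter-Fluor fluorescence.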

**Q.** Which outcome does the source give for N#CC1(N)CCCCC1 here?
**A.** inactive

**Q.** With CC(C)(C)c1ccc(C(=O)CCCCl)cc1 as the compound, how does the outcome read?
**A.** inactive

**Q.** For CN(C)CCCN(C)C, which viability change, negative = cytotoxic is on record?
**A.** -8.84% [at 8.39 µM]

**Q.** Which outcome does the source give for CCCCC(CC)COC(=O)CC#N (centres undefined) here?
**A.** inactive

**Q.** Which outcome does the source give for COc1ccc(Cl)cc1C here?
**A.** inactive

**Q.** With Cc1cc(O)c(Cl)cc1C as the compound, how does the outcome read?
**A.** inactive

**Q.** Which outcome does the source give for CN(C)c1ccncc1 here?
**A.** inactive

**Q.** For CC(C)(C)c1ccc(N)cc1, which outcome is on record?
**A.** inactive

**Q.** With CCCCCCCC(=O)N(C)C as the compound, how does the outcome read?
**A.** inactive

**Q.** Which outcome does the source give for CCN1CCN(C(=O)N[C@@H](C(=O)N[C@@H]2C(=O)N3[C@@H]2SC(C)(C)[C@H]3C(=O)O)c2ccccc2)C(=O)C1=O here?
**A.** inactive

**Q.** With Cc1ccccc1OCC(=O)O as the compound, how does the outcome read?
**A.** inactive

**Q.** Which outcome does the source give for CC[N+](C)(CC)CC here?
**A.** inactive

**Q.** For CCCCS, which outcome is on record?
**A.** inactive

**Q.** Which outcome does the source give for CCC(C)c1nccnc1OC (centres undefined) here?
**A.** inactive

**Q.** For CC1(C)S[C@@H]2[C@H](NC(=O)Cc3ccccc3)C(=O)N2[C@H]1C(=O)O (tested in a mixture with another compound), which outcome is on record?
**A.** inactive

**Q.** With C=COCCCCO as the compound, how does the outcome read?
**A.** inactive

**Q.** Which outcome does the source give for CCOC(=O)CC(C(C)=O)C(C)=O here?
**A.** inactive

**Q.** For C=CCN(CC=C)CC=C, which outcome is on record?
**A.** inactive

**Q.** Which outcome does the source give for CC(C)(C)OC=O here?
**A.** inactive

**Q.** For COc1ccccc1N1CCN(CC(O)COc2cc(OC)c(OC)c(OC)c2)CC1 (centres undefined), which outcome is on record?
**A.** inactive

**Q.** For C/C=C(\C)C=O, which outcome is on record?
**A.** inactive

**Q.** With CNC(C)=O as the compound, how does the outcome read?
**A.** inactive

**Q.** Which outcome does the source give for O=Cc1ccccc1S(=O)(=O)O here?
**A.** inactive

**Q.** For CCCCCCCCCCCCCCBr, which outcome is on record?
**A.** inactive

**Q.** With C[C@@H]1NC(=O)[C@@H](N)CNC(=O)[C@H](C2CCNC(N)=N2)NC(=O)/C(=C/NC(N)=O)NC(=O)[C@H](CNC(=O)C[C@@H](N)CCCN)NC1=O (some centres undefined) as the compound, how does the viability change, negative = cytotoxic read?
**A.** -4% [at 0.349 µM]

**Q.** With COc1cc2nc(N3CCN(C(=O)C4CCCO4)CC3)nc(N)c2cc1OC (centres undefined) as the compound, how does the outcome read?
**A.** inactive

**Q.** Which outcome does the source give for O=S(=O)(O)CC(O)CCl (centres undefined) here?
**A.** inactive

**Q.** Which outcome does the source give for C=CC(=O)OCC[N+](C)(C)C here?
**A.** inactive

**Q.** Which outcome does the source give for C=C(C)C(=O)OCCOC1CC2CC1C1C=CCC21 (centres undefined) here?
**A.** inactive

**Q.** For C/C=C/C(=O)CCCC, which outcome is on record?
**A.** inactive

**Q.** With CCCC(C)C(O)CC (centres undefined) as the compound, how does the outcome read?
**A.** inactive

**Q.** With CCCCCCCCCCCBr as the compound, how does the outcome read?
**A.** inactive

**Q.** With CC1(C)CC(N)CC(C)(C)N1 as the compound, how does the outcome read?
**A.** inactive

**Q.** For COc1cc(C(=O)NC2CCCNC2)cc(OC)c1OC (centres undefined), which outcome is on record?
**A.** inactive

**Q.** With Cc1cc(N)no1 as the compound, how does the outcome read?
**A.** inactive

**Q.** For CC(=O)SCC(CC(=O)c1ccc(C)cc1)C(=O)O (centres undefined), which outcome is on record?
**A.** inactive

**Q.** For NCC1CCC(C(=O)Oc2ccc(CCC(=O)O)cc2)CC1 (centres undefined), which outcome is on record?
**A.** inactive

**Q.** With C[n+]1ccccc1/C=N/O as the compound, how does the outcome read?
**A.** inactive

Assay: qHTS assay to identify small molecule antagonists of the sonic hedgehog signaling (Shh) pathway - cell viability counter screen (AID 1259367); further: nearly all actives have a fitted effect of over 55% in size
Details: NIH/3T3 Gli1-Luc viability, CellTiter-Fluor, 24 h; series mostly up to 92.4 µM
How it was run: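 Conditioned medium drove Shh signaling in 3T3 Gli1-Luc cells exposed to compounds at 37C and 5% CO2. Viability was determined from CellTiter-Fluor fluorescence, with reagent incubated 1 hr after 23 hr of treatment.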

**Q.** With N#CC1(N)CCCCC1 as the compound, how does the outcome read?
**A.** inactive

**Q.** For CC(C)(C)c1ccc(C(=O)CCCCl)cc1, which outcome is on record?
**A.** inactive

**Q.** For CN(C)CCCN(C)C, which viability change, negative = cytotoxic is on record?
**A.** 4.7% [at 8.39 µM]

**Q.** Which outcome does the source give for CCCCC(CC)COC(=O)CC#N (centres undefined) here?
**A.** inactive

**Q.** For COc1ccc(Cl)cc1C, which outcome is on record?
**A.** inactive

**Q.** With Cc1cc(O)c(Cl)cc1C as the compound, how does the outcome read?
**A.** inactive

**Q.** For CN(C)c1ccncc1, which outcome is on record?
**A.** inactive

**Q.** Which outcome does the source give for CC(C)(C)c1ccc(N)cc1 here?
**A.** inactive

**Q.** For CCCCCCCC(=O)N(C)C, which outcome is on record?
**A.** inactive

**Q.** Which outcome does the source give for CCN1CCN(C(=O)N[C@@H](C(=O)N[C@@H]2C(=O)N3[C@@H]2SC(C)(C)[C@H]3C(=O)O)c2ccccc2)C(=O)C1=O here?
**A.** inactive

**Q.** With Cc1ccccc1OCC(=O)O as the compound, how does the outcome read?
**A.** inactive

**Q.** With CC[N+](C)(CC)CC as the compound, how does the outcome read?
**A.** inactive

**Q.** With CCCCS as the compound, how does the outcome read?
**A.** inactive

**Q.** With CCC(C)c1nccnc1OC (centres undefined) as the compound, how does the outcome read?
**A.** inactive

**Q.** With CC1(C)S[C@@H]2[C@H](NC(=O)Cc3ccccc3)C(=O)N2[C@H]1C(=O)O (tested in a mixture with another compound) as the compound, how does the outcome read?
**A.** inactive

**Q.** With C=COCCCCO as the compound, how does the outcome read?
**A.** inactive

**Q.** With CCOC(=O)CC(C(C)=O)C(C)=O as the compound, how does the outcome read?
**A.** inactive

**Q.** With C=CCN(CC=C)CC=C as the compound, how does the outcome read?
**A.** inactive

**Q.** For CC(C)(C)OC=O, which outcome is on record?
**A.** inactive

**Q.** For COc1ccccc1N1CCN(CC(O)COc2cc(OC)c(OC)c(OC)c2)CC1 (centres undefined), which outcome is on record?
**A.** inactive

**Q.** Which outcome does the source give for C/C=C(\C)C=O here?
**A.** inactive

**Q.** For CNC(C)=O, which outcome is on record?
**A.** inactive

**Q.** For O=Cc1ccccc1S(=O)(=O)O, which outcome is on record?
**A.** inactive

**Q.** Which outcome does the source give for CCCCCCCCCCCCCCBr here?
**A.** inactive

**Q.** Which viability change, negative = cytotoxic does the source give for C[C@@H]1NC(=O)[C@@H](N)CNC(=O)[C@H](C2CCNC(N)=N2)NC(=O)/C(=C/NC(N)=O)NC(=O)[C@H](CNC(=O)C[C@@H](N)CCCN)NC1=O (some centres undefined) here?
**A.** 1.74% [at 0.349 µM]

**Q.** For COc1cc2nc(N3CCN(C(=O)C4CCCO4)CC3)nc(N)c2cc1OC (centres undefined), which outcome is on record?
**A.** inactive

**Q.** For O=S(=O)(O)CC(O)CCl (centres undefined), which outcome is on record?
**A.** inactive

**Q.** For C=CC(=O)OCC[N+](C)(C)C, which outcome is on record?
**A.** inactive

**Q.** With C=C(C)C(=O)OCCOC1CC2CC1C1C=CCC21 (centres undefined) as the compound, how does the outcome read?
**A.** inactive

**Q.** For C/C=C/C(=O)CCCC, which outcome is on record?
**A.** inactive

**Q.** Which outcome does the source give for CCCC(C)C(O)CC (centres undefined) here?
**A.** inactive

**Q.** With CCCCCCCCCCCBr as the compound, how does the outcome read?
**A.** inactive

**Q.** For CC1(C)CC(N)CC(C)(C)N1, which outcome is on record?
**A.** inactive

**Q.** Which outcome does the source give for COc1cc(C(=O)NC2CCCNC2)cc(OC)c1OC (centres undefined) here?
**A.** inactive

**Q.** For Cc1cc(N)no1, which outcome is on record?
**A.** inactive

**Q.** With CC(=O)SCC(CC(=O)c1ccc(C)cc1)C(=O)O (centres undefined) as the compound, how does the outcome read?
**A.** inactive

**Q.** With NCC1CCC(C(=O)Oc2ccc(CCC(=O)O)cc2)CC1 (centres undefined) as the compound, how does the outcome read?
**A.** inactive

**Q.** With C[n+]1ccccc1/C=N/O as the compound, how does the outcome read?
**A.** inactive
